# Reference: PubChem BioAssay
# Activity calls are given as the source filed them. Unless noted, the rule behind the calls is not given here.
# How the values were obtained:
# [1] = test system: Wnt5a (protein binding on small-molecule microarray); test: small molecules binding Wnt5a protein – biophysical, small-molecule microarray, 635/667 nm fluorescence, primary screen (AID 1142); details: 635 nm fluorescence, higher = more signal;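 note: fluorescence read at 667 nm with signal to noise per printed feature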
# [2] = ATP-based viability of Huh7 replicon cells – cell-based, CellTiter-Glo luminescence, basal, 48 h, cytotoxicity control for HCV replication inhibitor project, primary screen (AID 1143); details: higher = more signal, called active from +8 up or from −8 down;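 note: Huh7 hepatoma cells carrying a hepatitis C replication reporter with no stimulus; test concentration not given here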
# [3] = Pseudomonas biofilm growth suppression – PAO1 strain, BacTiter-Glo luminescence, LB-PBS, primary screen (AID 1144); details: P. aeruginosa PAO1 biofilm, 12 h, higher = more signal
# [4] = basal CRE-LacZ reporter activity in PC12 – cell-based, unstimulated, primary screen (AID 1145); details: no forskolin, luminescence, 4.5 h, higher = more signal, called active from +8 up or from −8 down
# [5] = forskolin-driven CRE-LacZ activity in PC12 – cell-based, CRE-LacZ reporter, forskolin-stimulated, primary screen (AID 1146); details: luminescence, 4.5 h, higher = more signal, called active from +8 up or from −8 down;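 note: PC12 cells with 6xCRE LacZ reporter stimulated by forskolin 10 µM; beta-galactosidase reporter signal reflecting CREB driven transcription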
# [6] = molecular target: Streptavidin (Streptomyces avidinii) (UniProt P22629); test: compounds binding control protein streptavidin – biophysical, small-molecule microarray, 635/667 nm fluorescence, artefact control for SMM compound annotation, primary screen (AID 1147); details: higher = more signal;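 note: signal reflects streptavidin binding to arrayed compounds as a control protein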
# [7] = probe aInhba binding on compound microarray – biochemical, small-molecule microarray, 635/667 nm fluorescence, primary screen (AID 1148); details: higher = more signal;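 note: score merges 667nm spot fluorescence with signal-to-noise for antibody binding to printed compounds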
# [8] = molecular target: Torsin-1A (Homo sapiens) (UniProt O14656); test: TOR1A wild-type binding on microarray – cell lysate, small-molecule microarray, lysate, 635/667 nm, primary screen (AID 1149); details: COS7 hTOR1A-WT lysate, 635 nm fluorescence, higher = more signal
# [9] = molecular target: Torsin-1A (Homo sapiens) (UniProt O14656); test: torsin A mutant lysate binding on microarrays – cell lysate, small-molecule microarray, COS7 lysate, 635/667 nm fluorescence, primary screen (AID 1150); details: COS7 hTOR1A mutant lysate, 635 nm fluorescence, higher = more signal;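 note: score pools 667 nm emission and signal to noise measuring lysate protein binding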
# [10] = test system: Sonic hedgehog protein (Shh); test: Sonic hedgehog microarray binding compounds – biochemical, small-molecule microarray, 635/667 nm fluorescence, primary screen (AID 1151); details: 635 nm fluorescence, higher = more signal;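 note: Shh protein binding to compounds spotted on small-molecule microarray slides; score combines spot fluorescence intensity with signal-to-noise across triplicate slides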
# [11] = optical density shifts of acrAB sulA E. coli – strain DRC41, OD650, 48 h, E. coli filamentation inducer project, primary screen (AID 1152); details: higher = more signal, called active from +8 up or from −8 down;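 note: E. coli MC1000 strain DRC41 lacking acrAB efflux pump and sulA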
# [12] = probe aLefty1 binding on compound microarray – biochemical, small-molecule microarray, 635/667 nm fluorescence, primary screen (AID 1153); details: higher = more signal;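 note: score merges spot fluorescence with signal-to-noise ratio from the scanned slide images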
# [13] = plasmodial surface anion channel blockers, osmotic lysis – cell-based, P. falciparum Indochina, OD700, 1 h, primary screen (AID 1154); details: P. falciparum Indochina infected RBC osmotic lysis, higher = more signal, called active from +8 up or from −8 down
# [14] = plasmodial surface anion channel blockers, osmotic lysis – cell-based, P. falciparum Indochina, OD700, 2 h, primary screen (AID 1155);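 note: lysis reports solute entry through the parasite surface anion channel PSAC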; details: P. falciparum Indochina infected erythrocytes, higher = more signal, called active from +8 up or from −8 down
# [15] = changes in parasitized red cell lysis, either direction – P. falciparum Indochina, OD700, 3 h, PSAC antagonist project, primary screen (AID 1156); details: P. falciparum-infected erythrocytes, osmotic lysis, higher = more signal, called active from +8 up or from −8 down
# [16] = plasmodial surface anion channel blockers, osmotic lysis – cell-based, P. falciparum Indochina, OD700, 18 h, primary screen (AID 1157); details: P. falciparum Indochina infected erythrocytes, osmotic lysis OD700, 18 h; higher = more signal, called active from +8 up or from −8 down
# [17] = S6 kinase pathway phospho-S6 level changes – cell-based, A549, cytoblot, luminescence, serum-stimulated, primary screen (AID 1158); details: 5 h, higher = more signal;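 note: serum-stimulated A549 lung adenocarcinoma cells; signal is phosphorylated S6 detected by cytoblot immunostaining with HRP secondary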
# [18] = molecular target: NADPH oxidase 2 (Homo sapiens) (UniProt P04839); test: compounds shifting NOX2 Amplex Red fluorescence – cell-based, HEK293-NOX2, PMA-stimulated, NOX inhibitor project, primary screen (AID 1159); details: 45 min, higher = more signal, called active from +8 up or from −8 down; note: test concentration not given here
# [19] = molecular target: NADPH oxidase 4 (Homo sapiens) (UniProt Q9NPH5); test: compounds shifting NOX4 Amplex Red fluorescence – cell-based, HEK293-NOX4, tetracycline-induced, NOX inhibitor project, primary screen (AID 1160); details: HEK293-NOX4, Amplex Red H2O2 fluorescence, 45 min; higher = more signal, called active from +8 up or from −8 down
# [20] = molecular target: NADPH oxidase 5 (Homo sapiens) (UniProt Q96PH1); test: compounds shifting NOX5 Amplex Red fluorescence – cell-based, HEK293-NOX5, NOX inhibitor project, primary screen (AID 1161); details: HEK293-NOX5, ionomycin, 45 min, higher = more signal
# Chain of NADPH oxidase 5 (Homo sapiens) (Q96PH1 whole entry, looked up): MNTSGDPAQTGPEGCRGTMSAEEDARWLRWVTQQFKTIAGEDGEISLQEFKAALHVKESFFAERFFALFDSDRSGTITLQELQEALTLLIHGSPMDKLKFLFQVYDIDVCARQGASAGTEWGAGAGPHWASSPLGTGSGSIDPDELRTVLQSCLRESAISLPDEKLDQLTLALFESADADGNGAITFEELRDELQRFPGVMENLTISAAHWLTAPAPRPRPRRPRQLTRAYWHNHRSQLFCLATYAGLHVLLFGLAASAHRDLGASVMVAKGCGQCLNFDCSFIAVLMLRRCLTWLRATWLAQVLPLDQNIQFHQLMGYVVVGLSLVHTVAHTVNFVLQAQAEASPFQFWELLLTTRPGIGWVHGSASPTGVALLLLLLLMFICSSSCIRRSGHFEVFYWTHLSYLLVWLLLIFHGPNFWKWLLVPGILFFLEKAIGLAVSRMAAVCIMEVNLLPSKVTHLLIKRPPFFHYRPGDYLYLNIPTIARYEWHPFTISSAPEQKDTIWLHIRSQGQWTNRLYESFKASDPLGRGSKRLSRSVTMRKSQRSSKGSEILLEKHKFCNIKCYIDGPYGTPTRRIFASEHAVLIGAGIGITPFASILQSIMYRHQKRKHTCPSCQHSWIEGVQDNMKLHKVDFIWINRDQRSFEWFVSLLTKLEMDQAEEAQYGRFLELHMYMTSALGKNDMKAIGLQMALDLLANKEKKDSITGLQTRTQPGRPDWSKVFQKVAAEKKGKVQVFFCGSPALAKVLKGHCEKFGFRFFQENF
# Chain of NADPH oxidase 2 (Homo sapiens) (P04839 whole entry, looked up): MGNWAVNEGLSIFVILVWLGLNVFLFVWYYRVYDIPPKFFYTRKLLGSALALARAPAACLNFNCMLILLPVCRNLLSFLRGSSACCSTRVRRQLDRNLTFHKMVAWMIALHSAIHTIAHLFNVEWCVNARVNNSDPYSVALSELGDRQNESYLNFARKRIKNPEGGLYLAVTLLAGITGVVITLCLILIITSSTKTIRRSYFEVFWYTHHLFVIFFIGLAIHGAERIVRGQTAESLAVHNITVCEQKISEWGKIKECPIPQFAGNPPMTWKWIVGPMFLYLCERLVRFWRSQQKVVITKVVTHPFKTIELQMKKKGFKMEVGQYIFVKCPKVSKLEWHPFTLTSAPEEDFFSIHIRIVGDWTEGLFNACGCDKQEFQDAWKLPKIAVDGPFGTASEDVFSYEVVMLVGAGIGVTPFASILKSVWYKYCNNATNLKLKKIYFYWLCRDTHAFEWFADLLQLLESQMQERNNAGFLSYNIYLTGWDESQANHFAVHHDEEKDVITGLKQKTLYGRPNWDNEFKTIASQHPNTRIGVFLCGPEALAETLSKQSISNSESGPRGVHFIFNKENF
# Chain of Streptavidin (Streptomyces avidinii) (P22629 whole entry, looked up): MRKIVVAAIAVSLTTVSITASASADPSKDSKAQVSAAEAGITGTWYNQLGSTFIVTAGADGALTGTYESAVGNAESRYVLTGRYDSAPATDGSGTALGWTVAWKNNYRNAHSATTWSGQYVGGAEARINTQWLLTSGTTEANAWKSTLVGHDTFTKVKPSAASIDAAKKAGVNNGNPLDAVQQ
# Chain of NADPH oxidase 4 (Homo sapiens) (Q9NPH5 whole entry, looked up): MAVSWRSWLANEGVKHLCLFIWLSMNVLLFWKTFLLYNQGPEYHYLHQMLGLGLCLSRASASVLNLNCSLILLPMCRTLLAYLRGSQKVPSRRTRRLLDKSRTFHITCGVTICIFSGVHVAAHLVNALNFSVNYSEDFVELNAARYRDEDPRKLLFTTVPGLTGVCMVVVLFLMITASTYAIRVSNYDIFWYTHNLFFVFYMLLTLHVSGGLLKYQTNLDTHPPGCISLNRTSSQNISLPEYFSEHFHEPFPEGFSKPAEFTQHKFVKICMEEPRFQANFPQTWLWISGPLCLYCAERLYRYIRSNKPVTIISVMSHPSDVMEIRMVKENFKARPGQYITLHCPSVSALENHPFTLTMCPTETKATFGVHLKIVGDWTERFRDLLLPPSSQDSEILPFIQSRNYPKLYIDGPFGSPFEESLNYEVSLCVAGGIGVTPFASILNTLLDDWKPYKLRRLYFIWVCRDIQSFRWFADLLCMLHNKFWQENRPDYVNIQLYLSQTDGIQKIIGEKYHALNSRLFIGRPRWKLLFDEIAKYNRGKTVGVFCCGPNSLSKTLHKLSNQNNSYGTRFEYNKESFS
# Chain of Torsin-1A (Homo sapiens) (O14656 whole entry, looked up): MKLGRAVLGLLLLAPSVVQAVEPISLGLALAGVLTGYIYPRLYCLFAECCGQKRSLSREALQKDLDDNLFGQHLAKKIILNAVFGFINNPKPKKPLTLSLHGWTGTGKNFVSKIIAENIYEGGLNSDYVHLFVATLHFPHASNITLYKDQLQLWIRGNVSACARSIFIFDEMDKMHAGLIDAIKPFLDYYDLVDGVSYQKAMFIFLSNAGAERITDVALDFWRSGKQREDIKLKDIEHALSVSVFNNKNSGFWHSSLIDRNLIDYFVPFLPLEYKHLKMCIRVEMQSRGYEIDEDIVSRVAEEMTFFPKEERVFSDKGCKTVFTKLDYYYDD
Structure (SMILES),composite z-score [1],z-score [2],z-score [3],z-score [4],z-score [5],composite z-score [6],composite z-score [7],composite z-score [8],composite z-score [9],composite z-score [10],z-score [11],composite z-score [12],z-score [13],z-score [14],z-score [15],z-score [16],z-score [17],z-score [18],z-score [19],z-score [20]
O=c1n(-c2ccccc2)c(=O)n2n1CC[C@@H]1C(=NOCc3ccccc3)[C@H]3O[C@H]3[C@@H](O)[C@@H]12,0.18,0.492 (inactive),0.251 (inactive),-0.385 (inactive),-0.314 (inactive),-0.445,-0.0695,-0.614,-0.315,-0.0835,-0.422 (inactive),-0.514,6.33 (inactive),0.0311 (inactive),0.349 (inactive),0.425 (inactive),-0.302,-3.43 (inactive),-0.13 (inactive),0.183
CCOC(=O)NN=C1C[C@@H](O)[C@@H](O)[C@@H]2[C@@H]3C(=O)N(c4ccc(F)cc4F)C(=O)[C@@H]3CC[C@@H]12,0.0054,0.176 (inactive),0.449 (inactive),-0.0211 (inactive),0.34 (inactive),0.309,-0.016,0.308,0.12,0.219,-0.588 (inactive),0.197,1.73 (inactive),0.719 (inactive),0.171 (inactive),0.0581 (inactive),-0.561,0.992 (inactive),0.605 (inactive),-0.407
C[C@@H](c1ccccc1)N1C(=O)[C@H]2[C@H]3[C@H](O)[C@H](O)CC(=NO[C@@H]4O[C@H](CO)[C@@H](O)[C@H](O)[C@H]4O)[C@H]3CC[C@H]2C1=O,0.189,0.573 (inactive),-0.104 (inactive),-0.294 (inactive),0.845 (inactive),0.152,-0.142,0.225,0.249,0.457,0.391 (inactive),1.16,-0.483 (inactive),-0.205 (inactive),-0.0944 (inactive),-0.0378 (inactive),-0.0015,1.5 (inactive),-1.93 (inactive),-0.63
CC[C@@H](c1ccccc1)n1c(=O)n2n(c1=O)[C@H]1[C@H](O)[C@@H]3O[C@@H]3C(=NOC[C@@H](O)COCc3ccco3)[C@H]1CC2,0.112,0.456 (inactive),0.232 (inactive),0.704 (inactive),0.427 (inactive),-0.715,-0.257,-0.354,-0.517,1.07,-0.389 (inactive),-0.89,1.34 (inactive),-0.339 (inactive),-0.18 (inactive),-0.381 (inactive),0.225,-0.892 (inactive),0.796 (inactive),1.36
CO[C@H]1COC(=O)[C@@H](Cc2ccccc2)NC(=O)[C@@H](C)COC(=O)CCC[C@@H]1C,0.0124,-0.382 (inactive),-0.0381 (inactive),-1.21 (inactive),-0.596 (inactive),-0.343,-0.285,0.656,0.187,0.787,0.558 (inactive),-0.309,-1.19 (inactive),-1.66 (inactive),-0.155 (inactive),-2.21 (inactive),0.781,-0.785 (inactive),0.533 (inactive),0.789
O=C(NN=C1C[C@@H](O)[C@@H](O)[C@@H]2[C@@H]3C(=O)N(C[C@@H]4CCCO4)C(=O)[C@@H]3CC[C@@H]12)OCc1ccccc1,0.0252,-0.746 (inactive),0.556 (inactive),0.694 (inactive),0.13 (inactive),-0.34,-0.242,2.6,2.72,0.604,0.828 (inactive),-0.24,0.423 (inactive),-1.35 (inactive),0.449 (inactive),-1.97 (inactive),2.18,-0.532 (inactive),0.554 (inactive),0.8
Cc1cc2c(c(=O)o1)[C@@H](O)[C@H]1O[C@H]1C2=O,0.149,0.773 (inactive),0.0297 (inactive),-0.255 (inactive),0.0917 (inactive),0.361,0.0073,0.102,0.253,1.1,-1.63 (inactive),-0.0547,0.381 (inactive),0.716 (inactive),0.634 (inactive),0.348 (inactive),0.0719,1.6 (inactive),-0.899 (inactive),-1.31
CCOC(=O)CCN1C(=O)[C@H]2[C@H]3[C@H](O)[C@H](O)CC(=NNC(=O)OCc4ccccc4)[C@@H]3CC[C@H]2C1=O,0.109,0.13 (inactive),-0.143 (inactive),0.161 (inactive),-0.244 (inactive),0.551,-0.218,0.701,0.672,1.26,0.809 (inactive),-0.147,0.0026 (inactive),-0.37 (inactive),-0.371 (inactive),-0.0393 (inactive),0.33,-4.57 (inactive),0.0939 (inactive),0.181
